Screening results (PubChem)
Hits are enriched below; roughly 2.4% of the tested compounds scored in any of these assays.
Pol kappa inh: blocks human DNA polymerase kappa activity; purified Pol kappa, fluorescent DNA synthesis assay, 10 min; Potency, µM (doses to about 107 µM), hits mostly inhibitors; 400,000 tested, 0.53% active; AID 588579
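Enzyme at 10 nM met test compounds for 15 min at room temperature. Substrate addition (50 nM final) began the reaction, which was monitored by fluorescence at 0 and 10 min.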
FEN1 inh: inhibitors of human flap endonuclease 1 | P39748 | Potency, µM (series often up to 114 µM), usual class: inhibitors | AID 588795 | Recombinant FEN1 flap cleavage, fluorescence, 15 min | 390,000 tested, 0.35% active; further: nearly all actives have a fitted effect of over 65% in size
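Concentration–response screening of FEN1 (10 nM): 15 min compound preincubation at room temperature, reaction started with 50 nM substrate and read at 0 and 15 min. Corrected, normalized data were fitted by a four-parameter Hill equation.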
WRN inhibitor: blocks human WRN helicase; Q14191; WRN helicase unwinding, fluorescent forked duplex, kinetic; Potency, µM (titrated, usually from 114 µM), most hits filed as inhibitors; 360,000 tested, 0.46% active; AID 651768; further: nearly all actives have a fitted effect of over 55% in size
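Fluorescence dequenching readout, ex 525 nm/em 598 nm, kinetic mode: forked duplex DNA (100 nM final) with adjacent fluorophore and quencher unwound by WRN (20 nM final) with 2 mM ATP. Compound preincubation 15 min, room temperature.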
Pol beta inh: blocks human DNA polymerase beta activity; Potency, µM (titrated, usually from 114 µM), hits mostly inhibitors; AID 485314; Pol beta primer extension/strand displacement, fluorescence kinetic; 340,000 tested, 1.3% active
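Kinetic readout of DNA synthesis with strand displacement by Pol beta. Compound and 10 nM enzyme sit 15 min at room temperature; 50 nM substrate starts the reaction, read immediately and at 10 min.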
Pol eta inh: DNA polymerase eta (human) inhibition; Q9Y253; Potency, µM (highest dose often 114 µM), usual class: inhibitors; 390,000 tested, 1.2% active; recombinant Pol eta, fluorescent DNA replication assay
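Pol eta at 10 nM preincubated with compounds 15 min at room temperature; reaction started with fluorescent substrate (50 nM final) and read kinetically at 0 and 10 min.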
POLI inh: blocks human DNA polymerase iota activity; Q9UNA4; Pol iota fluorescent replication assay, 10 min; Potency, µM (doses to about 115 µM), hits mostly inhibitors; 390,000 tested, 1% active; AID 588590
Target sequence (Q9UNA4 whole entry, looked up): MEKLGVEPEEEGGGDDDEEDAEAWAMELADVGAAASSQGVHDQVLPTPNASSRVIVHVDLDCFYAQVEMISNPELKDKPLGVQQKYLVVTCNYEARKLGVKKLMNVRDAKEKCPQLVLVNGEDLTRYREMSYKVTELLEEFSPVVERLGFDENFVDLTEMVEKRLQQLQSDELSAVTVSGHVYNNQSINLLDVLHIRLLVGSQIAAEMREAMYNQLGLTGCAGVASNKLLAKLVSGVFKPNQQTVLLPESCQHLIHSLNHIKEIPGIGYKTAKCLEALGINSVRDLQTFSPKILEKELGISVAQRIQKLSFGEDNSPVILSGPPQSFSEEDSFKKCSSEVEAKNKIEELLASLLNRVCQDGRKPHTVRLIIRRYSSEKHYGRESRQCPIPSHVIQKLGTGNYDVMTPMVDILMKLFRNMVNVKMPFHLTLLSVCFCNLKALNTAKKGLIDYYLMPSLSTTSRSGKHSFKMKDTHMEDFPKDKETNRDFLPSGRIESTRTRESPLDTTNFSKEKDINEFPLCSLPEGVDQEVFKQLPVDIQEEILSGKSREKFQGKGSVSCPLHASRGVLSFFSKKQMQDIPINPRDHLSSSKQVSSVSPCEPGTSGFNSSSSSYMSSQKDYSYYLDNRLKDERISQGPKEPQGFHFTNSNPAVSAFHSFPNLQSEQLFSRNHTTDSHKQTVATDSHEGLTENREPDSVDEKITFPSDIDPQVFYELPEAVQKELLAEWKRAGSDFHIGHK
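Fluorescent replication assay read twice, at 0 min and 10 min after adding 50 nM (final) substrate. Enzyme (10 nM) and compounds were first incubated 15 min at room temperature; enzyme-free buffer wells were negative controls.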
Numbers stand for hits; – = inactive; ? = inconclusive; · = no result given; ! = not active in a repeat; [ ] = remark or other dose. The call rests on the fitted dose curve; in most records, active means well fitted curve in the direction sought with a large enough effect; inconclusive means small, poorly fitted or top-dose-only effect, or another doubt; inactive means no such curve, though single readings can be large; an effect the other way counts as inactive or inconclusive.

SMILES	Pol kappa inh	FEN1 inh	WRN inhibitor	Pol beta inh	Pol eta inh	POLI inh
COc1ccc(C(=O)CCC(=O)Nc2cc(Cl)c(O)c(Cl)c2)cc1	?	–	–	28µM	22µM	45µM
CCOC(=O)c1c2c(n(-c3ccc(OC)cc3)c1C)C(=O)C(=O)c1ccccc1-2	–	–	–	·	3.2µM	8.9µM
O=C(Nc1ccc(-c2nc3ncccc3o2)cc1)c1ccc(Br)o1	–	–	–	–	?	–
CC1CC(O)CC(C)(C)C1 (stereo not drawn)	–[19.4 µM]	·	·	·	·	·
CCCN1CNc2c(c(=O)[nH]c(=S)n2CCc2cc(Cl)cc(Cl)c2)C1	–	–	·	·	·	–
N=C(N)c1ccc(/C=C/c2ccc(C(=N)N)cc2O)cc1	?	?	·	8.9µM	–	35µM
COc1cccc(/C=N/NC(=O)c2ccc(N3CCCC3=O)cc2)c1	?	–	–	25µM	–	?
O=C(Cc1cccs1)N(c1ccccc1)C1C=CS(=O)(=O)C1 (stereo not drawn)	–	–	–[11.6 µM]	?	–	56.2µM
O=C(Nc1ccccc1C(=O)O)c1ccccc1	–	–	–	31.6µM	–	?
Cc1ccc(S(=O)(=O)N2CCN(S(=O)(=O)c3ccc4c(c3)OCCCO4)CC2)cc1	–	–	·	·	·	–
COc1cc2c(NC3CCN(C(C)C)CC3)nc(N3CCCN(C)CC3)nc2cc1OCCCN1CCCC1	–	22µM	·	·	·	?
COc1cc(N)c(NC(=O)/C=C/c2nc3cc(OC)c(OC)cc3[nH]2)cc1OC	–	–	·	·	·	–
CCOC(=O)C(=O)C1(C(=O)OCC)Oc2cc(OC)cc(OC)c2C(=O)C1c1ccccc1 (stereo not drawn)	–	·	·	·	·	·
CC(CCC(C)C(C)(C)C)[C@@H]1CC[C@H]2C3C[C@H](OS(O)(=S)=S)[C@H]4C[C@H](OS(O)(=S)=S)[C@@H](OS(O)(=S)=S)C[C@]4(C)[C@H]3CC[C@]12C (stereo partly drawn) (tested in a mixture with another compound)	20µM	5.01µM	15.8µM	·	3.55µM	3.55µM
Cc1ccc(OCC(=O)N/N=C/C=C/c2ccco2)cc1	?	–	–[11.6 µM]	–	17.8µM	15.8µM
Nc1ccc(C(Cc2ccnc3ccccc23)Cc2ccnc3ccccc23)cc1	–	–	·	·	·	–
C=C(C)CC1N(c2cccc(OC)c2)C(=O)C2C(C(=O)O)C3C=CC21O3 (stereo not drawn)	–	–	–	–	–	–
O=C(Nc1ccc(-c2nc3ccccc3s2)c(O)c1)c1ccc(Br)cc1	–	–	·	–	–	–
N#Cc1ccc2c(c1)C[C@]1(c3ccsc3)Oc3c(c(=O)oc4ccc(F)cc34)C2O1	·	·	·	11µM	·	·
COc1ccc2[nH]cc(CCNc3ccnc(-c4ccccc4Cl)n3)c2c1	–	·	·	·	·	·
CC(C)CS(=O)(=O)C1=NSC2=NC(=O)/C(=C\c3ccc(OC(=O)c4ccco4)cc3)C(=N)N21	–	–	–[11.6 µM]	–	56µM	–
COc1ccc(/C(C)=N/NC(=O)CNC(=O)/C=C\c2ccco2)cc1	–	–	–[11.6 µM]	25µM	–	50µM
NC[C@@H](O)c1ccc(O)c(O)c1	12µM	·	·	·	·	·
CCN(CC)C1=N/C(=C\c2ccco2)C(=O)N1c1ccccc1	–	–	–	–	–	–
CCOc1ccc(NC(=O)N2CC=C(c3c[nH]c4ccccc34)CC2)cc1	–	–	·	–	–	–
SMILES	Pol kappa inh	FEN1 inh	WRN inhibitor	Pol beta inh	Pol eta inh	POLI inh
O=C(O)c1cccc2[nH]c(C(F)(F)F)nc12	–	–	–	–	–	–
Cc1cc(NC(=O)COCc2cc(-c3ccc(F)cc3)on2)ccc1Br	–	–	·	–	–	–
CC1=NN(c2ccccc2)C(=O)C1C=Nc1ccccc1O (stereo not drawn)	–	–	–	–	–	–
CC1(C)C(=O)Nc2ccccc2N1C(=O)COC(=O)C12CC3CC(CC(O)(C3)C1)C2	?	–	–[11.6 µM]	20µM	14µM	50µM
O=C1C(=O)N(Cc2ccc(Cl)c(Cl)c2)c2ccccc21	–[19.4 µM]	·	·	·	·	·
COC(=O)CCCC1=CC2=CC(=O)C(C)(OC(=O)CCc3ccccc3)C(=O)C2=CO1 (stereo not drawn)	?	?	?	56µM	?	?
Cc1cccc(N2CCN(C(c3ccc(F)cc3)c3nnc(-c4ccccc4)o3)CC2)c1C (stereo not drawn)	–	–	·	–	–	–
Cc1cccnc1NC(=O)CCc1nnc2ccc(NCc3ccco3)nn12	–	–	–	?	44.7µM	?
COc1ccc(S(=O)(=O)Nc2ccccc2C(=O)NCc2ccco2)cc1	–	–	–	–	–	?
O=C(N/N=C/c1ccc(Cl)c([N+](=O)[O-])c1)c1ccc2nc[nH]c2c1	–	?	–	40µM	?	–
CCC1Nc2ncnc(N3CCCCC3)c2N(Cc2ccccc2)C1=O (stereo not drawn)	–	–	–[11.6 µM]	·	89µM	?
N#Cc1c(Nc2ccccc2)sc(C(=O)c2ccccc2)c1N	–	–	–	–	–	–
Cc1cccc(C)c1NC(=O)/C(C#N)=C/c1ccc(-c2ccc(C(=O)O)cc2)o1	?	–	–	?	50.1µM	–
C#CCSc1nsc(SCC#C)c1C#N	?	?	50.1µM	44.7µM	17.8µM	20µM
CCCCCNC(=O)c1ccc2c(=O)[nH]c3c(C(=O)NCC4CCCO4)sc(=S)n3c2c1 (stereo not drawn)	–	–	?	–	25µM	–
Oc1ccc(Cl)cc1/C=C/c1ccc2cccc(O)c2n1	–	?	–	–	–	–
O=c1c(-c2ccc(Cl)cc2)coc2c(CN3CCCCC3)c(O)ccc12	–	–	–	–	–	32µM
COc1ccc(OC)c(S(=O)(=O)Nc2ccc(O)c(Sc3ncn[nH]3)c2)c1	–	–	?	79µM	?	?
O=C(CCl)N1CCN2C(=O)c3ccccc3C12c1ccc(Cl)cc1 (stereo not drawn)	–	–	–	–	79µM	–
Cc1c(CC(C)(C)C(=O)O)n(Cc2ccc(Cl)cc2)c2ccc(F)cc12	–[19.4 µM]	·	·	·	·	·
CNC[C@H](O)c1ccc(O)c(O)c1	7.1µM!	·	·	–	–	?
COc1ccc(/C=N\NC(=O)c2ccc(=O)[nH]n2)cc1O	?	–	–[11.6 µM]	13µM	–	32µM
COc1cc2c(NC3CCN(C(C)C)CC3)nc(N3CCCN(C)CC3)nc2cc1OCCCN(C)C	–	32µM	·	·	·	?
Oc1ccc(Cl)cc1C1C=C(c2ccc3c(c2)OCO3)NC(c2ccc(Br)cc2)N1 (stereo not drawn)	–	–	·	·	·	–
CCOc1ccc(C(=O)Nc2ccc3c(c2)C(=O)NC3=O)cc1	–	–	–	–	–	–
CCOC(=O)c1ccccc1S(=O)(=O)N1CCN(c2nc(-c3cccs3)nc3ccccc23)CC1	–	–	·	·	·	–
Oc1cc(O)c2c(c1)O[C@H](c1ccc(O)c(O)c1)[C@@H](O)C2	?	–	·	12.6µM	28.2µM!	?
